Compound activity deposited in PubChem by Broad Institute.
aSyn 5UTR act – Activators via SNCA 5'UTR binding, MLPCN; alpha-synuclein 5'UTR reporter, activators screen; activity score, % (tested at 7.5 µM), hits read low; 300,000 tested, 7.1% active; in the data active means activity score below about -60%
Numbers without * were called inactive. The list is a sample of the results.

SMILES | aSyn 5UTR act
COc1ccc(NC(=O)c2ccc3c(c2)N(C)CCS3)cc1 | -147.6*
Cc1cccc2c1-c1sc(C(=O)NCCCN3CCCC(C)C3)cc1CO2 (stereo not given) | 69.5
NC(=O)c1ccsc1NC(=O)CSc1ccccc1F | -119.3*
COc1ccc(C(=O)/C(=C/O)N=Nc2ccc(F)cc2)cc1 | -64.3*
O=C1c2cccc3c(N4CCCCC4)ccc(c23)C(=O)N1c1ccc(O)cc1 | -72.4*
Cc1c(NC(=O)Nc2cccs2)cccc1[N+](=O)[O-] | -70.8*
CCc1ccccc1NC(=O)c1cc(-c2ccc(OC)cc2)on1 | -77.2*
CSCc1c(C(=O)NC2CCCc3ccccc32)oc2ccccc12 (stereo not given) | 50.7
Cc1nn(-c2ccccc2)c2sc(C(=O)N(CC(=O)NC3CCCC3)Cc3ccco3)cc12 | -66.6*
CCc1ccccc1NC(=S)N=Nc1c(O)n(C)c2ccc(S(=O)(=O)N3CCOCC3)cc12 | 80.5
CC(=O)Nc1cccc(NC(=O)c2ccc3[nH]c(C)c(C)c3c2)c1 | -107.2*
O=C(Nc1nc2c(s1)CCc1ccccc1-2)c1cccs1 | -109.6*
Cc1nn(C)c(C)c1CNC(=O)Nc1cccc(Cl)c1 | -105.5*
Cc1ccc(S(=O)(=O)[N-]c2nc3ccccc3nc2-n2cc[n+](Cc3ccccc3)c2)cc1 | -97.1*
Cc1ccccc1C(=O)N/N=C/c1ccccn1 | -79.6*
O=[N+]([O-])c1ccc(C2=Nc3cc(Cl)ccc3OC2)cc1 | -149.2*
COc1ccc(NC(=O)c2ccc3c(c2)OCO3)cc1[N+](=O)[O-] | -192.3*
CS(=O)(=O)N(CC(=O)NCc1ccncc1)c1ccc(Cl)c(Cl)c1 | -89.4*
O=C(Oc1c(CN2CCOCC2)cc(Cl)c2cccnc12)c1cccs1 | 107.7
Cc1ccc2c(CN3CCC(C)CC3)cc(=O)oc2c1 | -150.0*
CC1(C)CCC(=O)N2CC[C@H]3C[C@H](OC(=O)Nc4ccccc4)C[C@@H]1[C@H]32 | -115.8*
O=c1[nH]c(=O)c2nc3c4ccccc4c4ccccc4c3nc2[nH]1 | -69.8*
CC(=O)c1ccc2noc(-c3cccc(C)c3)c2c1 | -99.1*
CCC(=O)Nc1ccc2c(c1)C(=O)c1ccccc1C2=O | -244.6*
Cc1ccc(C2=N/C(=C\N(C)C)C(=O)O2)cc1 | -144.4*
SMILES | aSyn 5UTR act
COCc1cc(C)nc2sc(C(=O)Nc3cccc(OC)c3)c(N)c12 | -192.1*
Cc1cc(NC(=O)c2ccc(C)c(C)c2)no1 | -106.2*
CCC1CSC(Nc2ccc(C(=O)/C=C/c3ccc(Oc4ccccc4)cc3)cc2)=N1 (stereo not given) | -88.3*
O=C1C=C(Nc2ccc(O)cc2)C(=O)c2ccccc21 | 67.5
O=C(/C=C\Nc1ccc2c(c1)OCO2)c1ccc2c(c1)OCO2 | -175.4*
C=CCN=c1scc(-c2ccccc2)n1/N=C/c1ccccn1 | -67.8*
O=C(c1cc(COc2ccc3ncccc3c2)on1)N1CCC[C@H]1CO | -66.7*
COC(=O)c1c(C)[nH]c(C(=O)/C=C/c2cccc(Cl)c2)c1C | -232.1*
O=C(Nc1ccccc1)N1CCC(c2ccccc2)C1 (stereo not given) | -141.0*
O=C(Nc1ccc(N2CCOCC2)cc1)NC1CCCCC1 | -78.1*
O=C(NCCCCCCOC1=NS(=O)(=O)c2ccccc21)C(=O)Nc1ccccc1 | -93.3*
Cc1csc(NC(=O)CSc2nnc(-c3ccoc3C)o2)n1 | -111.2*
CCOC(=O)c1cc2nc(Nc3ccc(OC)cc3)sc2s1 | -83.2*
Nc1c(C(=O)Nc2ccccc2Cl)nnn1-c1ccc2c(c1)OCCO2 | -216.0*
O=C(Nc1ccc(Br)cc1Cl)c1ccc2c(=O)n3c(nc2c1)CCC3 | -189.6*
O=C(c1cc(COc2ccc(F)c(F)c2)on1)N1CCSCC1 | -94.1*
CCOc1ccc(NCc2nnc(SCC(=O)Nc3cc(C)on3)n2-c2ccccc2OC)cc1 | -101.0*
Cn1c(NC(=O)c2cccnc2)nc2ccccc21 | -101.3*
O=C(N/N=C/c1ccccc1Cl)c1[nH]c2ccc(Br)cc2c1-c1ccccc1 | 70.8
CCOC(=O)c1cc(-c2ccc(N)cc2)sc1N | -76.2*
CSc1nc2sc3c(c2c(=O)[nH]1)CCC(C)C3 (stereo not given) | -150.8*
CCCN(C(=O)c1ccco1)c1nnc(-c2cccc(C)c2)s1 | -143.1*
CC(C)c1ccc(-n2c(-c3ccccc3)c[n+]3c2CCc2ccccc2-3)cc1 | 78.2
O=C(c1nc2ccccc2s1)N1CCSCC1 | -91.6*
CC(C)c1ccc(NC(=O)N2CCOCC2)cc1 | -107.4*
SMILES | aSyn 5UTR act
Cc1csc(SCc2nnc(-c3ccc(Cl)cc3)o2)n1 | -172.8*
Cc1ccc2c(Cl)c(C(=O)Nc3cccnc3)sc2c1 | -72.8*
Cc1cc(C(=O)Nc2cnc3ccccc3c2)ccc1[N+](=O)[O-] | -131.8*
COCc1c(C(=O)Nc2nc(C)cs2)oc2ccccc12 | -87.5*
COCC(C)NC(=O)c1cc(-c2cccc(OC)c2)on1 (stereo not given) | -132.9*
COc1ccc(C(=O)NCCn2cc(SCC(=O)Nc3nnc(C)s3)c3ccccc32)cc1 | -69.4*
Nc1ccccc1NC(=O)c1ccccc1 | -154.1*
CCn1c2ccccc2c2nnc(SCC(=O)Nc3ccc4c(c3)OCO4)nc21 | -96.0*
